NPC1 promoter act = activators of NPC1 promoter; Huh7 NPC1 promoter luciferase reporter, 24 h; Potency, µM (series often up to 9.22 µM), for inactives: at the highest dose activation, hits mostly activators; actives 2.4% (n = 320,000); AID 485313; further: % of control where 0% means no effect; nearly all actives have a fitted effect of over 60% in size
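Luminescence from an NPC1 promoter-driven luciferase reporter in stably transfected Huh7 cells was measured after 24 h compound treatment at 37 °C, followed by 10 min ambient incubation with luciferase detection reagent.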
ELG1 repair inh = blocks ELG1-dependent DNA repair in HEK293T cells; actives 2.3% (n = 330,000); Potency, µM (titrated, usually from 46.1 µM), without a hit: top-dose activity change, negative = inhibition, actives largely listed as inhibitors; HEK293T ELG1-luciferase reporter, luminescence, 16 h; DNA damage induced by 5-fluorouridine; further: on the % scale 0 is the no-effect control and ±100 the full control effect; nearly all actives have a fitted effect of over 55% in size
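Overnight (16 hr) co-exposure of 2,000 cells/well to 5-fluorouridine and compound at 37 °C preceded detection. Luciferase was quantified via ONE-Glo luminescence; loss of signal denotes inhibition.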
FLuc modulator = firefly luciferase modulation, counter-screen for miR-21 project. Potency, µM (series often up to 57.5 µM), without a hit: at the top dose activity change, negative = inhibition, most hits filed as inhibitors. P08659. purified FLuc, Km substrates, luminescence inhibition. actives 6.9% (n = 360,000);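 further: plate controls were vehicle for no effect and reference inhibitor for full effect; nearly all actives have a fitted effect of over 55% in size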
Target sequence (P08659 whole entry, looked up): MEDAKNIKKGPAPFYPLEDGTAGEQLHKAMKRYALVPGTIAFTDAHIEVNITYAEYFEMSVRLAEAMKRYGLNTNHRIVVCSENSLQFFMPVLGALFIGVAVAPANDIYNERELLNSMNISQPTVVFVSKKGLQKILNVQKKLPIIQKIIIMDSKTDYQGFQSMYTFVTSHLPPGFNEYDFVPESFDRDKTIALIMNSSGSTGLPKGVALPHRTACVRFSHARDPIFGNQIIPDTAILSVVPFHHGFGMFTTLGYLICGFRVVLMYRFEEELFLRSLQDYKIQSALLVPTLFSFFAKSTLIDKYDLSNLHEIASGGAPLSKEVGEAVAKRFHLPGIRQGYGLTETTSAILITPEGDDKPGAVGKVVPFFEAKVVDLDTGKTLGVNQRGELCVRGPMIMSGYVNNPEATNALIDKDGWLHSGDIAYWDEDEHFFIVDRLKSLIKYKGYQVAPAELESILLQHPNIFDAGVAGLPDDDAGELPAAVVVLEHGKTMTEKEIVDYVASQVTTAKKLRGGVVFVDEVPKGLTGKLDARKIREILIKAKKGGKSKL
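Purified P. pyralis luciferase, 10 nM final, with Km-level 10 uM D-luciferin and 10 uM ATP in 50 mM Tris acetate pH 7.5, 10 mM Mg acetate, 0.01% Tween-20, 0.05% BSA; 6-point qHTS titration about 60 µM downward; luminescence read.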
SMN2 splice enh = SMN2 splice variant enhancement; HEK293 SMN2-luciferase splicing reporter, luminescence, 30-36 h; Potency, µM (top dose mostly 46.1 µM), inactives show at the highest dose activity change, positive = activation, hits mostly activators; actives 2.8% (n = 210,000); AID 1458; further: % of control where 0% means no effect; nearly all actives have a fitted effect of over 55% in size
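HEK293 cells carry an SMN2 minigene-luciferase reporter in which exon 7 inclusion puts luciferase in frame. Cells were seeded at 2000 cells/well, attached for 10-12 hours, then exposed to compounds for 30-36 hours at 37C before ONE-Glo luminescence.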
Rab9 prom act = activates the Rab9 promoter. actives 2.8% (n = 320,000). AID 485297. Potency, µM (highest dose often 9.22 µM), for inactives: top-dose activation, negative = inhibition, hits mostly activators. Huh7 Rab9 promoter-luciferase reporter, luminescence, 24 h; further: % of control where 0% means no effect; nearly all actives have a fitted effect of over 60% in size
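Huh7 reporter line, Rab9 promoter upstream of luciferase. Compound exposure 24 h at 37 °C in reduced-serum medium with 10% FBS. Read-out: luminescence.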
ELG1 genotox = genotoxicity induction in ELG1-luciferase HEK293T cells; HEK293T ELG1-luciferase reporter, luminescence, 16 h; Potency, µM (doses to about 46 µM), for inactives: at the top dose activity change, positive = activation, hits mostly activators; actives 1.3% (n = 330,000); AID 504466; further: % of control where 0% means no effect; nearly all actives have a fitted effect of over 60% in size
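DMSO vehicle served as control against compound-treated ELG1-luciferase HEK293T cells; exposure lasted 16 hr at 37 °C and 5% CO2, followed by ONE-Glo luminescence detection after 30 min.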
An asterisk follows results filed as active; u = inconclusive; x = no result shown; [ ] = dose if it differs, or a comment. This is a sample that favours compounds with a hit; in the whole collection about 9.4% have one here. The call rests on the fitted dose curve; in most records, active means well fitted curve in the direction sought with a large enough effect; inconclusive means small, poorly fitted or top-dose-only effect, or another doubt; inactive means no such curve, though single readings can be large; an effect the other way counts as inactive or inconclusive. Potency means the concentration at half of the fitted maximal effect.

SMILES	NPC1 promoter act	ELG1 repair inh	FLuc modulator	SMN2 splice enh	Rab9 prom act	ELG1 genotox
CONC(=O)C1CCN(C(=O)OCc2ccccc2)CC1	u	19.0%	-16.1%	7.94µM*	u	4.6%
CCC(NC(=O)c1cc(COc2ccc(Cl)cc2OC)on1)c1ccncc1 (centres undefined)	3.55µM*	u	4.78µM*	x	3.98µM*	u
COc1ccc(Nc2nc(-c3ccccc3F)nc3ccccc23)cc1OC	-3.5%	23.1µM*	26.9µM*	x	0.3%	-9.9%
Cc1ccc(OCc2cnc(Cl)s2)c(C)c1	3.9%	u	10.7µM*	-0.1%	-0.1%	19.2%
Cc1nc2ccc(S(=O)(=O)NCC(=O)N(C)Cc3ccccc3)cc2s1	-1.3%	u	-0.3%	-25.9%	-8.7%	-6.3%
CCc1cccc2nc3c(c([Si](CC)(CC)CC)c12)Cn1c-3cccc1=O	x	x	x	-26.4%	x	x
O=C(CCl)NC(=O)NC12CC3CC(CC(C3)C1)C2	-15.7%	16.4µM*	-10.5%	0.8%	-44.3%	-0.5%
CCOC(=O)c1c(C)oc2nc(C)nc(NCc3ccc(F)cc3)c12	x	x	5.4%	x	x	x
COc1ccccc1NC(=O)CN1CCN(C2c3ccccc3-c3ccccc32)CC1	2.1%	3.66µM*	0.3%	u	-3.3%	-13.6%
CSc1nsc(SCC(=O)Nc2ccc3c(c2)OCCO3)n1	9.5%	u	21.3µM*	22.4µM*	17.0%	10µM*
CC1=C(c2ccc(C(C)C)cc2)S(=O)(=O)NC1=NCCCN1CCN(c2ccccc2F)CC1	x	x	1.5%	x	x	x
CCOc1ccc(C(c2c(O)cc(C)n(CCOC)c2=O)N2CCN(c3ccccc3)CC2)cc1 (centres undefined)	x	x	-16.7%	x	x	x
Cc1cccc(C)c1NC(=O)CSc1ncc2c(n1)-c1ccc(Cl)cc1N(Cc1ccccc1)S2(=O)=O	x	x	-1.2%	x	x	x
CCN=C1NN=C(c2c[nH]c3ccccc23)CS1	3.55µM*	u	6.01µM*	x	1.12µM*	u
COC(=O)N1CCC2(CCCN(C(=O)Nc3ccccc3)C2)CC1	x	x	x	23.5%	x	x
COc1cc(/C=N/Nc2ccc(S(N)(=O)=O)cc2[N+](=O)[O-])cc(OC)c1O	1.8%	9.2µM*	u	x	-3.9%	3.3%
Clc1ccccc1Cn1nnc(-c2ccccc2)n1	26.7%	u	21.3µM*	u	u	u
N/C(=N\OC(=O)CCc1ccccc1)c1cccc(Br)c1	-5.1%	0.5%	16.9µM*	-6.3%	0.1%	0.6%
COc1cccc(-c2ccc3c(N)c(C(=O)c4ccc(F)cc4)sc3n2)c1	x	x	-4.2%	-25.2%	x	x
COc1ccc(N(CC(=O)Nc2ccccc2F)S(=O)(=O)c2ccc(OC)c(OC)c2)cc1	-3.2%	-13.3%	1.1%	x	4.1%	-6.7%
Cc1ccc(-c2cnn(-c3cccc(C(F)(F)F)c3)c2N)cc1	u	u	7.57µM*	27.5%	3.98µM*	u
COc1ccccc1C(=O)NCc1ccccc1	-0.4%	10.9%	-2.0%	-18.7%	2.4%	7.2%
Cc1ccsc1/C=C1\CCC(C2CCCC2)C1=O (centres undefined)	2.82µM*	u	2.13µM*	x	3.55µM*	u
COCCN(C(=O)COC(=O)/C=C/c1ccc2ccccc2n1)c1c(N)n(Cc2ccccc2)c(=O)[nH]c1=O	-3.9%	11.6µM*	u	x	1.7%	-3.2%
O=C(Nc1ccc2nn(-c3ccccc3)nc2c1)c1cccnc1	3.55µM*	u	u	-3.8%	u	11.2%
SMILES	NPC1 promoter act	ELG1 repair inh	FLuc modulator	SMN2 splice enh	Rab9 prom act	ELG1 genotox
Cc1ccccc1N1CC(c2nc3ccccc3n2Cc2ccc(Br)cc2)CC1=O (centres undefined)	x	x	0.3%	x	x	x
CN(C)c1ccc(NC(=O)CSc2nc(N)c(C(=O)Nc3ccc(N(C)C)cc3)s2)cc1	u	-51.4%	4.78µM*	-43.6%	23.8%	-3.5%
Oc1cccc(/C=N/N=C/c2cccc(O)c2O)c1O	-23.4%	u	1.69µM*	x	-32.6%	u
CC1(C)Cc2c(sc(NC(=S)NC(=O)c3ccccc3)c2C(=O)O)CO1	2.1%	-3.1%	u	2.1%	6.9%	-0.8%
O=C(O)[C@H]1CCCC[C@@H]1C(=O)Nc1nc2ccccc2[nH]1	x	x	x	-5.5%[9.22 µM]	x	x
Cc1nc(SCC(=O)Nc2nccs2)c(C#N)c(C)c1C	u	u	1.07µM*	x	0.562µM*	u
COc1ccc(-c2nnc3n(CCc4ccccc4)c(=O)c4ccccc4n23)c(OC)c1	-0.2%	8.2µM*	-2.8%	x	-0.1%	-7.8%
O=C(c1ccc2c(c1)OCO2)N1CCN(c2ccccc2)CC1	1.9%	-2.6%	-2.6%	-0.9%	2.2%	-2.1%
CC1(C)C(=O)N(CC(=O)Nc2ccc(OC(F)(F)F)cc2)c2ccccc21	x	x	-2.7%	x	x	x
CCCN(CCC)CCNC(=O)Cn1cnc2sc(C)c(S(=O)(=O)N3CCN(c4ccccc4OC)CC3)c2c1=O	x	x	-0.6%	-4.1%	x	x
Cc1ccc(C)c(N(C)C(=O)C2CCN(S(=O)(=O)c3cccc4nsnc34)CC2)c1	x	x	-0.7%	-31.7%	x	x
CCCOc1ccc(NC(=O)C2CC(=O)N/C(=N/N=C(C)/C=C/c3ccc(N(C)C)cc3)S2)cc1 (centres undefined)	u	u	2.39µM*	12.6µM*	u	14.2%
CCOC(=O)c1c(C)[nH]c(C(=O)COC(=O)CNC(=O)C2CCCCC2)c1C	-0.9%	3.1%	3.01µM*	u	7.1%	4.3%
CCOc1ccc(NC(=O)CSc2nc(NS(=O)(=O)c3ccc(C)cc3)cc(=O)[nH]2)cc1	-0.5%	7.3%	21.3µM*	x	1.3%	-0.3%
C[C@@H]1COC(=O)[C@@H](NC(=O)OCC2c3ccccc3-c3ccccc32)C/C=C\C[C@@H](CC(=O)N(CCO)Cc2ccccc2)C(=O)N1	x	u	x	x	x	-3.3%
COc1ccc(-c2cc(C(=O)NNC(=S)NC(=O)c3c(-c4ccccc4)noc3C)[nH]n2)cc1	-3.7%	u	9.53µM*	-7.7%	2.0%	-7.6%
COc1c(C)cc(C(=O)C2CCCN(C(=O)c3ccc4[nH]ccc4c3)C2)cc1C (centres undefined)	-0.9%	u	-6.7%	x	8.2%	-1.7%
Cc1cccc(NC(=S)N2N=CCC2c2ccccc2)c1 (centres undefined)	u	u	21.3µM*	5.4%	20.2%	u
